The record followed here is PubChem BioAssay (Tox21).

Molecules are shown by their SMILES. Several values for one entry are separate records, joined by “and”; a condition that tells them apart may be missing. Equal values may be shown once. Records with an inconclusive call do not appear. Where a structure was tested more than once in an assay, its records may differ in their call. Activity calls are given as the source filed them. Unless noted, calls come from the whole dose curve; as a rule, active = well fitted curve in the direction sought with a large enough effect in the repeat runs; inconclusive = weak or mixed curves; inactive = no such curve, though single readings can be large; an effect the other way counts as inactive or inconclusive.

Experiment [1] has as its target Aryl hydrocarbon receptor (Homo sapiens) (UniProt P35869). Nature of the experiment: qHTS assay to identify small molecule that activate the aryl hydrocarbon receptor (AhR) signaling pathway (AID 743085).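 For activation: HG2L7.5c1 human HepG2 liver cells with stably integrated DRE-driven firefly reporter; series mostly up to about 70 µM.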 Note: nearly all actives have a fitted effect of over 15% in size. Note: potency is the fitted concentration of half-maximal effect. In a few lines:
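Compounds were tested in HepG2 hepatocellular carcinoma cells harbouring a stably integrated luciferase gene under control of 20 DREs. Increased reporter signal after 24 h treatment at 37C was taken as AhR activation.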

Experiment [2] is described as follows: qHTS assay to identify small molecule that activate the aryl hydrocarbon receptor (AhR) signaling pathway - cell viability counter screen (AID 743086). Note: nearly all actives have a fitted effect of over 45% in size. Note: potency is the fitted concentration of half-maximal effect. In a few lines: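 Cytotoxicity counter screen: CellTiter-Fluor signal (30 min, 37 C) in 4000 HepG2 cells/well carrying the DRE-luciferase reporter, following 24 h compound exposure at 37 C.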
In general terms: qHTS replaces the single test concentration by a dilution series.

Experiment [3] addresses Peroxisome proliferator-activated receptor gamma (Homo sapiens) (UniProt P37231). Nature of the experiment: qHTS assay to identify small molecule agonists of the peroxisome proliferator-activated receptor gamma (PPARg) signaling pathway (AID 743094; active = well fitted activation curve with a large enough effect in the signal ratio in the repeat runs, not every such curve was filed as active; the % refers to the signal ratio; note: potency is the fitted concentration of half-maximal effect). Put shortly: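 Beta-lactamase FRET fluorescence was the read-out after a 1 h room-temperature substrate step, following 17 h compound treatment at 37C of HEK293H cells expressing a UAS-driven bla reporter responsive to PPARg.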

Experiment [4] can be described thus: qHTS assay to identify small molecule antagonists of the peroxisome proliferator-activated receptor gamma (PPARg) signaling pathway - cell viability counter screen (AID 743194). Note: nearly all actives have a fitted effect of over 55% in size. Note: potency is the fitted concentration of half-maximal effect. In a few lines: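 Viability was measured as CellTiter-Glo luminescence in GeneBLAzer PPARg UAS-bla HEK293H cells. These cells had been exposed 17 h at 37 C to compounds together with rosiglitazone at 50 nM final, with the beta-lactamase readout taken in the same wells.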

Experiment [5] can be described thus: qHTS assay for small molecule agonists of the antioxidant response element (ARE) signaling pathway - cell viability counter screen (AID 743203; calls by dose curve; note: nearly all actives have a fitted effect of over 55% in size; note: potency is the fitted concentration of half-maximal effect). In a few lines:
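HepG2 cells carrying ARE-driven beta-lactamase; 2,000 cells/well; 5 hrs plating; compound pinned from DMSO; 16 hrs 37C/5% CO2; CellTiter-Glo added; 30 min RT; luminescence.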

A short description of experiment [6]: qHTS assay for small molecule activators of the heat shock response signaling pathway - cell viability counter screen (AID 743209). Note: nearly all actives have a fitted effect of over 50% in size. Note: potency is the fitted concentration of half-maximal effect. In a few lines:
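Luminescence from CellTiter-Glo, added after the beta-lactamase FRET read, gave the viability signal. Cells were HSE-bla HeLa treated with DMSO-dissolved compounds for 5 h at 37 C following overnight plating.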

Experiment [7] is described as follows: qHTS assay to identify small molecule agonists of the peroxisome proliferator-activated receptor delta (PPARd) signaling pathway - cell viability counter screen (AID 743211). Note: nearly all actives have a fitted effect of over 55% in size. Note: potency is the fitted concentration of half-maximal effect. In a few lines: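 Counter screen for cytotoxicity run in parallel with the PPARd reporter screen. Beta-lactamase reporter HEK293H cells exposed to compounds 17 h; ATP-based CellTiter-Glo luminescence quantified viability.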

The target of experiment [8] is Peroxisome proliferator-activated receptor gamma (Homo sapiens) (UniProt P37231). Nature of the experiment: qHTS assay to identify small molecule antagonists of the peroxisome proliferator-activated receptor gamma (PPARg) signaling pathway (AID 743191; calls by dose curve; note: nearly all actives have a fitted effect of over 30% in size; note: potency is the fitted concentration of half-maximal effect). Put shortly:
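Beta-lactamase reporter under UAS control in HEK293H PPARg-bla cells; compound treatment 17 h at 37C. Read-out: fluorescence intensity after 1 h room-temperature incubation with LiveBLAzer B/G FRET substrate.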

Experiment [9] is described as follows: qHTS assay for small molecule agonists of the antioxidant response element (ARE) signaling pathway (AID 743202; active = well fitted activation curve with a large enough effect in the signal ratio in the repeat runs, not every such curve was filed as active; the % refers to the signal ratio; note: potency is the fitted concentration of half-maximal effect). Put shortly: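 Quantitative high-throughput format in HepG2 cells bearing an integrated ARE-beta-lactamase reporter. Compound exposure lasted 16 h at 37 C, and fluorescence was read 2 h after adding LiveBLAzer B/G substrate at room temperature.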

Experiment [10] can be described thus: qHTS assay for small molecule activators of the heat shock response signaling pathway (AID 743210; active = well fitted activation curve with a large enough effect in the signal ratio in the repeat runs, with a control signal flat, not every such curve was filed as active; the % refers to the signal ratio;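 note: HeLa cells with beta-lactamase reporter driven by heat shock elements; series mostly up to about 63 µM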). In a few lines: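 HeLa HSE-bla cells, overnight plating; cpd in DMSO 5 h, 37 C; LiveBLAzer B/G FRET substrate 2.5 h RT; fluorescence intensity read.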

Sequence of Aryl hydrocarbon receptor (Homo sapiens) (P35869 whole entry, looked up): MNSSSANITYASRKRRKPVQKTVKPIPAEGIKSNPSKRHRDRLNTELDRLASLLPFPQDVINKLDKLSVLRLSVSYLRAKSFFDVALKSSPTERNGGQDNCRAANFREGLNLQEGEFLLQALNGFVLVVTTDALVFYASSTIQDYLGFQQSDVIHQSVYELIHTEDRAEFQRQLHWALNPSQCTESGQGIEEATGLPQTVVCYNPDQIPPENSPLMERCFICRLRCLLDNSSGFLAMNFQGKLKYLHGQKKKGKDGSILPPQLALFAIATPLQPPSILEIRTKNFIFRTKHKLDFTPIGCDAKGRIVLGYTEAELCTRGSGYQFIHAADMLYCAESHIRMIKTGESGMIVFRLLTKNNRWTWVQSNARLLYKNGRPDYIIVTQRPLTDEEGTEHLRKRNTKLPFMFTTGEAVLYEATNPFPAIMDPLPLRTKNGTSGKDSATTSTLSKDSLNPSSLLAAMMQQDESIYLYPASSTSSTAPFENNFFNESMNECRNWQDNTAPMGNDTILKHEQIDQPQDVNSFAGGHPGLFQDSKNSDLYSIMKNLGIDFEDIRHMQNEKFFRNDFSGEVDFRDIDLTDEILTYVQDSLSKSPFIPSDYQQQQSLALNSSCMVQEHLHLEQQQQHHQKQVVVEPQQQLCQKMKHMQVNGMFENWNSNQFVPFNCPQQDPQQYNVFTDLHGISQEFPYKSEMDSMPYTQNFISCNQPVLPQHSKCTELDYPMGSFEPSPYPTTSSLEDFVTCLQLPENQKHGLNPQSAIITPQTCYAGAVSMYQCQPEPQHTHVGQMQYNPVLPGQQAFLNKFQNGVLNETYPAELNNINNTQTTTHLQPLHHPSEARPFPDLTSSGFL
Sequence of Peroxisome proliferator-activated receptor gamma (Homo sapiens) (P37231 whole entry, looked up): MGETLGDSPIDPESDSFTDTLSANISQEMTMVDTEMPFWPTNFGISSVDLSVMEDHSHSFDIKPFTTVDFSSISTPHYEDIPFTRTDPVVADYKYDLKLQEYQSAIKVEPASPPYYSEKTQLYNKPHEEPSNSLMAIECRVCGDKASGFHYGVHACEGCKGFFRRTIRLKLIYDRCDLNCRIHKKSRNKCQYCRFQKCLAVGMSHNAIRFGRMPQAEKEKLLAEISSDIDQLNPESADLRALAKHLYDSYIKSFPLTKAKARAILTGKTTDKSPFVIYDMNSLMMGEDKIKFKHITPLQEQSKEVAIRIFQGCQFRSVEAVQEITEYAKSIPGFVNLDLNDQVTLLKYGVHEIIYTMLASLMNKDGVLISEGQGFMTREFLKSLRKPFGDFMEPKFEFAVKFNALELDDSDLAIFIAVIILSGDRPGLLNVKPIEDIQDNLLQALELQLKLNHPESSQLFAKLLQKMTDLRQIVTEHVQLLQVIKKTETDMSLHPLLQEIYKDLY

Regarding `CC(C)(C)CC(C)(C)c1ccc(OCCOCC[N+](C)(C)Cc2ccccc2)cc1`, the Potency entry in experiment [1] and in experiment [3] was “inactive” throughout. Also, the Potency result in experiment [2] was “inactive and 61.1 µM (active)”; in [4] it was 19.5 µM (active) and 29.8 µM (active); in experiment [5], 21.7 µM (active) and 29.8 µM (active); in experiment [6], 34.6 µM (active); in [7] it was 21.9 µM (active) and 21.1 µM (active).
Consider `CCCCCCCCCCCCCCCC(=O)OC[C@H](O)[C@H]1OC(=O)C(O)=C1O`, for which the Potency result in experiment [1], in experiment [2], in experiment [8] and in [5] was “inactive” throughout. For the same compound, the Potency in experiment [6] and in [7] was 49 µM (active) in each case.
As for `COc1cc(-c2nc(NC(=O)c3cc4cc(C)cc(C)c4n3CC(=O)O)sc2CCC2CCCCC2)c(OC)cc1Cl`, the Potency result in experiment [1] and in [2] was “inactive” in each case. Besides, the Potency was 35.7 µM (active) in experiment [3], 8.96 µM (active) in experiment [4], 14.1 µM (active) in experiment [5] and 10 µM (active) in experiment [7].
Consider `CCCCCCCCCCCCCCCS(=O)(=O)Oc1ccccc1`, for which the Potency result in experiment [1], in experiment [2], in experiment [3], in experiment [4], in [5] and in experiment [6] was “inactive” in each case. Moreover, the Potency result in experiment [7] is “inactive”.
`CC1=NC(C)OC1C` (configuration not stated): the Potency entry in [1], in experiment [2], in experiment [4], in [5], in [6] and in [10] was “inactive” throughout. Also, the Potency entry in experiment [7] was “inactive”. Further, the Potency in experiment [9] is 30.6 µM (active).
With `Cc1cccc(CN2CCN(C(c3ccccc3)c3ccc(Cl)cc3)CC2)c1` (configuration not stated), the Potency entry in [1], in [2], in experiment [3], in [4], in experiment [5] and in [6] was “inactive” throughout. Besides, the Potency entry in experiment [10] is “inactive”. Moreover, the Potency in experiment [7] was 26.6 µM (active).
Take `CO[Si](CCCNc1ccccc1)(OC)OC`: the Potency result in experiment [1], in experiment [2], in experiment [3], in experiment [4], in [6] and in experiment [10] was “inactive” each time. In addition, the Potency entry in [7] was “inactive”.
In the case of `O=C(O)c1ccc(Cl)c(Cl)c1`, the Potency entry in [1], in experiment [2], in experiment [3], in [5], in experiment [6] and in [10] was “inactive” in each case. For the same compound, the Potency entry in [7] is “inactive”.
Turning to `Cc1nc(-c2ccc3c(c2)CCN(CCC2CCC(NC(=O)/C=C/c4ccc(F)cc4)CC2)CC3)no1` (configuration not stated), the Potency result in [1], in experiment [2], in experiment [4], in [5], in [6] and in experiment [7] was “inactive” throughout. Moreover, the Potency in [3] is 24.6 µM (active).
Consider `Cc1cc2c(cc1C(F)(F)F)N(C(=O)Nc1ccc(Oc3cccnc3C)nc1)CC2`, for which the Potency entry in experiment [1], in experiment [2], in experiment [3], in experiment [4] and in [6] was “inactive” in each case. Moreover, the Potency in experiment [5] is 34.9 µM (active); in experiment [7] it was 44.3 µM (active).
Turning to `Fc1ccc(C(c2ccc(F)cc2)N2CCN(C/C=C/c3ccccc3)CC2)cc1`, the Potency result in experiment [1], in experiment [2] and in experiment [8] was “inactive” each time.
Take `COc1c(C)c2c(c(O)c1C/C=C(\C)CCC(=O)O)C(=O)OC2`: the Potency entry in [1], in experiment [2], in [4], in experiment [6] and in [10] was “inactive” each time. Further, the Potency in [8] is 0.473 µM (active).
In the case of `CCCCCCCCCCC=O`, the Potency result in experiment [1], in experiment [2], in experiment [3], in experiment [4], in experiment [9] and in experiment [5] was “inactive” throughout. The Potency entry in experiment [6], in experiment [10] and in [7] was “inactive” throughout.
Take `N/C(=N\N=C\c1ccc(Cl)cc1)N/N=C/c1ccc(Cl)cc1`: the Potency was 13.3 µM (active) in [1], 21.1 µM (active) in experiment [4] and 29.8 µM (active) in [5]. Also, the Potency entry in [2], in [3] and in experiment [7] was “inactive” throughout.
Turning to `O=C(c1ccc(F)cc1)C1CCN(CCn2c(=O)[nH]c3ccccc3c2=O)CC1`, the Potency result in experiment [1], in experiment [2], in experiment [3], in [9], in experiment [5] and in [6] was “inactive” in each case. The Potency entry in experiment [10] is “inactive”.
As to `Oc1cccc2cc3cccc(O)c3c(O)c12`, the Potency result in [1], in [2], in experiment [3], in experiment [4], in experiment [5] and in experiment [6] was “inactive” in each case. Moreover, the Potency entry in experiment [7] is “inactive”.
Take `COc1ccc(-c2ccc3cc(C(=O)O)ccc3c2)cc1C12CC3CC(CC(C3)C1)C2`: the Potency result in experiment [1], in experiment [2] and in experiment [3] was “inactive” each time. Besides, the Potency in [5] was 23.7 µM (active).
